Experimental findings from article PMC4552634, “A New Set of Chemical Starting Points with Plasmodium falciparum Transmission-Blocking Potential for Antimalarial Drug Discovery” (PLoS ONE, 2015) are described below.

A word on the % Inhibition: it is the relative decrease from the control value, in per cent.

Each structure is given as a SMILES string. The whole screen tested about 13,000 compounds, of which about 3,200 (25%) showed an effect of 50% or more. The list shows a part of the results.

The test deals with P. falciparum stage V gametocytes. Also noted: BacTiter-Glo ATP luminescence viability of purified stage V gametocytes in 384-well plates, per cent inhibition versus DMSO. The conditions noted are these: 48 h, 5 µM; inhibitor.
As for `CCN1CCN(c2cc(C)c3cc(NC(=O)c4ccc(OC)c(OC)c4)ccc3n2)CC1` [TCMDC-123598], the “% Inhibition” value was determined as 74.46%.

As to `COc1ccc(CCNCCCCNCCc2ccc(OC)c3ccccc23)c2ccccc12` [TCMDC-137961], the “% Inhibition” value was determined as 106.4%.

For `COc1ccc(Br)cc1C1Nc2ccc3ccccc3c2C2=C1C(=O)CC(c1ccccc1)C2` (stereo not drawn) [TCMDC-125675], the “% Inhibition” value was determined as 55.64%.

In the case of `c1cc(CN2CCN(c3ccncc3)CC2)cc(-c2cccc(-c3nc4ccccc4[nH]3)c2)c1` [TCMDC-132923], the “% Inhibition” value is reported as 40.29%.

Consider `CN1CCN=C1c1ccc(NC(=O)Nc2ccc(C3=NCCN3C)cc2)cc1` [TCMDC-137204], for which the “% Inhibition” value is listed as 15.96%.

Consider `CCOC(=O)c1ccc(NC(=O)N[C@@H](Cc2ccccc2)C(=O)NC2CCN(Cc3ccc(OCCCN(C)C)cc3)C2)cc1` (stereo partly drawn) [TCMDC-140501], for which the “% Inhibition” value came out at 106.4%.

As for `Cc1cc(Nc2nc(NCc3cccnc3)nc3ccccc23)n[nH]1` [TCMDC-135161], the “% Inhibition” value was 33.23%.

Consider `CCCCCCCCOc1c(OCC)cc(Cc2cnc(N)nc2N)cc1OCC` [TCMDC-137175], for which the “% Inhibition” value was found to be -7.172%.

Turning to `COc1ccc(C(C(=O)NC2CCN(C[C@H](O)c3ccnc4ccc(OC)cc34)CC2)N2CCc3ccccc3C2)cc1` (stereo partly drawn) [TCMDC-140986], the “% Inhibition” value is 7.291%.

In the case of `COc1ccccc1-n1ccnc1SCC(=O)Nc1cc(C(F)(F)F)ccc1Cl` [TCMDC-123823], the “% Inhibition” value is -21.34%.

Consider `CN1CCc2ccc(NC(=O)Nc3ccc(-c4ccccc4)cc3)cc2C1` [TCMDC-133725], for which the “% Inhibition” value was found to be -3.896%.

Regarding `O=C(CCCCCNC(=O)c1ccc(O)c(-c2ccc(Cl)c(Cl)c2)c1)NCc1cccc2ccccc12` [TCMDC-140875], the “% Inhibition” value is 8.372%.

For the molecule `Oc1ccc(Nc2nc(NCc3ccco3)c3ccccc3n2)cc1` [TCMDC-124015], the “% Inhibition” value is -74.78%.

As to `O=c1cc(NCCNCc2cccc(-c3ccccc3)c2)[nH]c2ccccc12` [TCMDC-139376], the “% Inhibition” value was found to be 20.69%.

Take `O=C(Cn1c(SCc2cccc(F)c2F)cc(=O)c2ccccc21)N(Cc1ccc(-c2ccc(C(F)(F)F)cc2)cc1)C1CCN(CCO)CC1` [TCMDC-141705]: the “% Inhibition” value came out at 107.3%.

Regarding `CCc1ccc(C2CCN(CCCCNC(=O)c3ccc(NC(=O)c4ccc(Cl)cc4)cc3)CC2)c(OC)c1` [TCMDC-138377], the “% Inhibition” value is reported as -11.09%.

For the molecule `NC(N)=NN=Cc1ccc2c(c1)Cc1ccccc1-2` [TCMDC-137360], the “% Inhibition” value is listed as -2.51%.

As to `N#Cc1ccc(-c2cnc3ccc(NCc4ccc(S(N)(=O)=O)cc4)nn23)cc1` [TCMDC-124515], the “% Inhibition” value was determined as 21.95%.

On to `Nc1c2ccccc2nc2ccc(-c3ccccc3)cc12` [TCMDC-132030], for which the “% Inhibition” value is given as 118.4%.

As for `COc1ccc(CCNCCCCCCNCCc2ccc(Cl)c3ccccc23)cc1OC` [TCMDC-131270], the “% Inhibition” value is recorded as 116.7%.

Take `O=C(N[C@@H](Cc1ccccc1)C(=O)NCc1cccc(C(F)(F)F)c1)c1ccc(O)c(-c2ccc(Cl)c(Cl)c2)c1` [TCMDC-140833]: the “% Inhibition” value stood at 12.7%.

For the molecule `O=C(NC1CCCCC1)N(Cc1ccccc1-c1ccc(CNCCc2ccccc2)cc1)C1CCN(Cc2ccccc2)CC1` [TCMDC-140625], the “% Inhibition” value worked out at 106.9%.

Consider `CC(C)CCN1CCC(Oc2ccc(NC(=O)c3ccc4ncccc4c3)cc2Cl)C1` (stereo not drawn) [TCMDC-133982], for which the “% Inhibition” value is recorded as 6.933%.

In the case of `COc1ccc(CCNc2nc(N)c3cc(OC)c(OC)cc3n2)cc1.Cl` [TCMDC-131888], the “% Inhibition” value is 1.23%.

For the molecule `COc1cc2c(cc1C(F)(F)F)N(C(=O)Nc1cc(F)cc(-c3cncnc3)c1)CC2` [TCMDC-139039], the “% Inhibition” value is listed as -11.26%.

Take `Cc1cc(OCCCN2CCCCC2)ccc1NC(=O)COc1ccc(Cl)cc1C(=O)c1cc(Cl)cc(C#N)c1` [TCMDC-134725]: the “% Inhibition” value is reported as 48.49%.

As to `CCCCCN=C(N)c1ccc(OCCCCCOc2ccc(C(N)=NCCCCC)cc2)cc1` [TCMDC-137620], the “% Inhibition” value is reported as 63.24%.

Consider `CC(C)Oc1ccc(N2CCN(CCCCNC(=O)c3ccc(NC(=O)c4ccc(Cl)cc4)cc3)CC2)c(OC(C)C)c1` [TCMDC-138245], for which the “% Inhibition” value worked out at -2.12%.

With `CN1CCN(c2cc3c(cc2Cl)CCN3C(=O)Cc2ccc(Cl)c(NC(=O)Nc3cccc(C#N)c3)c2)CC1` [TCMDC-139474], the “% Inhibition” value is given as 3.911%.

Regarding `O=C(Nc1ccc2c(c1)CCN(C1CCC1)CC2)c1ccc(-n2ccnc2)cn1` [TCMDC-135973], the “% Inhibition” value was found to be 3.666%.

On to `COc1ccc(Cc2c(C)nc3nc(N)nc(N)c3c2C)cc1` [TCMDC-137660], for which the “% Inhibition” value is reported as 3.866%.

Take `CCCOc1cccc(C(=O)N[C@@H](Cc2ccccc2)[C@H](O)CNCc2ccccc2OC)c1` [TCMDC-136706]: the “% Inhibition” value amounted to 81.52%.

Take `O=C(Nc1ccccc1O)c1ccc(Oc2cccc(C(=O)Nc3ccccc3O)c2)cc1` [TCMDC-125220]: the “% Inhibition” value is recorded as -89.02%.

On to `COc1cccc(NC(=O)c2cc(C(=O)Nc3cccc(OC)c3)cc([N+](=O)[O-])c2)c1` [TCMDC-125177], for which the “% Inhibition” value is listed as 2.834%.

With `CCN(CC)C(=O)c1cnc(-c2ccccc2)nc1Oc1cccc(Cl)c1` [TCMDC-124780], the “% Inhibition” value is listed as 14.15%.

Consider `CN1CCCC1CCNc1ncc2c(-c3ccc(NC(=O)Nc4cc(C(F)(F)F)ccc4F)cc3)nn(C)c2n1` (stereo not drawn) [TCMDC-141584], for which the “% Inhibition” value is 59.4%.

As to `COc1cc(Cc2cnc(N)nc2N)ccc1Oc1ccc(N)cc1` [TCMDC-138639], the “% Inhibition” value was -31.17%.

Turning to `Cc1cccc(NC(c2cccs2)c2c(NC(=O)c3ccccc3)sc(C)c2C)n1` (stereo not drawn) [TCMDC-124747], the “% Inhibition” value amounted to -63.38%.

In the case of `Cc1cc2nc(-c3ccc(C(=O)NC4CCN(Cc5ccccc5)CC4)cc3)[nH]c2cc1C` [TCMDC-140428], the “% Inhibition” value is on record as -59.23%.

On to `CC(=O)OCCN1C(=O)c2ccc3c4c(ccc(c24)C1=O)C(=O)N(CCOC(C)=O)C3=O` [TCMDC-123488], for which the “% Inhibition” value is 10.44%.

With `Cc1ccccc1C1CCN(C2CCC(NC(=O)/C=C/c3cccc(F)c3)CC2)CC1` (stereo not drawn) [TCMDC-133505], the “% Inhibition” value is -47.31%.

Regarding `Cc1nnsc1C(=O)Nc1cccc(-c2ccc(-c3nc4ccc(C(F)(F)F)cc4[nH]3)cc2)c1` [TCMDC-137088], the “% Inhibition” value came out at 70.24%.

Consider `Cc1[nH]c2ccc(-c3ccccc3)cc2c(=O)c1Br` [TCMDC-135426], for which the “% Inhibition” value was 61.46%.

As for `Cc1ccc(F)c(OC2CCN(c3ccc(C(=O)NC4CC4)cn3)CC2)c1` [TCMDC-134036], the “% Inhibition” value was found to be 27.07%.

For the molecule `CCCCCCCC1CCN(C[C@H](O)c2ccnc3ccc(OC)cc23)CC1` [TCMDC-139640], the “% Inhibition” value worked out at 6.722%.

For `Cc1cccc2[nH]c(-c3cccc(-c4ccc(NC(=O)NCc5ccccc5)cc4)c3)nc12` [TCMDC-133158], the “% Inhibition” value is -0.2096%.

As to `COc1cc(Nc2nc(N)c3cc(OC)c(OC)cc3n2)cc(OC)c1.Cl` [TCMDC-131884], the “% Inhibition” value turned out to be -87.65%.

With `CCCn1c(SCC(=O)Nc2cc(C(F)(F)F)ccc2Cl)n[nH]c1=O` [TCMDC-123566], the “% Inhibition” value is -8.395%.

For `CC1(C)N=C(N)N=C(N)N1OCc1cc2ccccc2cc1CON1C(N)=NC(N)=NC1(C)C` [TCMDC-131627], the “% Inhibition” value was 15.22%.

For the molecule `O=C(NCc1ccc(S(=O)(=O)N2CCC(CN3CCC(c4c[nH]c5ccccc45)CC3)CC2)s1)c1ccccc1` [TCMDC-140170], the “% Inhibition” value was 48.92%.

On to `O=C(N[C@@H](Cc1ccccc1)[C@H](O)CNC1CCc2ccccc2C1)c1cc(C2CCCC2)cc(N2CCCC2=O)c1` (stereo partly drawn) [TCMDC-134647], for which the “% Inhibition” value is listed as -1.727%.

Take `CCc1nc2nc(C)cc(Nc3ccc(F)c(Cl)c3)n2n1` [TCMDC-124770]: the “% Inhibition” value was 1.315%.

As for `O=S(=O)(NCCN1CCCC1)c1ccc(-c2ccc(CNCc3ccccc3)cc2)cc1F` [TCMDC-132236], the “% Inhibition” value was determined as 50.96%.

With `Cc1cc(NCCCCCCCCNc2cc(C)nc3ccccc23)c2ccccc2n1` [TCMDC-137746], the “% Inhibition” value amounted to 113.6%.

As for `N#Cc1ccc(-c2cnc3ccc(NCCc4cccnc4)nn23)cc1` [TCMDC-136679], the “% Inhibition” value worked out at 23.92%.

With `O=C(C=Cc1cn(-c2ccccc2)nc1-c1ccccc1)N1CCN(c2ccncc2)CC1` [TCMDC-125256], the “% Inhibition” value stood at 13.7%.

As to `CN1CCc2cc(NC(=O)c3cc4ccccc4s3)cc(-c3ccccc3)c2CC1` [TCMDC-141733], the “% Inhibition” value was 18.19%.

With `COc1cccc(CN(C(=O)Nc2ccccc2F)[C@H]2C[C@H]3C(=O)Nc4cc(F)ccc4C(=O)N3C2)c1` [TCMDC-134304], the “% Inhibition” value is on record as 17.59%.

On to `O=c1cc(NCCCNCc2cc(C(F)(F)F)ccc2Cl)[nH]c2ccccc12` [TCMDC-139422], for which the “% Inhibition” value is given as 4.715%.

Consider `COc1cc2nc(NCCn3cccn3)nc(NCCc3ccccc3)c2cc1OC` [TCMDC-135472], for which the “% Inhibition” value turned out to be 50.26%.

As to `O=C(Nc1cccc(CN2CCCN(Cc3ccc(O)cc3)CC2)c1)c1ccc2ccccc2n1` [TCMDC-141860], the “% Inhibition” value is reported as 34.74%.

For `O=S(=O)(NCCN1CCCC1)c1ccc(-c2cccc(CNCc3ccsc3)c2)s1` [TCMDC-132274], the “% Inhibition” value came out at 102.4%.

For `CC(=O)N1CCC(C(=O)Nc2ccc(-c3cccc(-c4nc5c(C)cccc5[nH]4)c3)cc2)CC1` [TCMDC-132167], the “% Inhibition” value is listed as -9.717%.
